M1 antag: blocks human M1 muscarinic receptor; P11229; CHO-K1 hM1, Fluo-8 calcium fluorescence, ACh EC80 antagonist; inhibition, % at 3 µM; actives 1.3% (n = 360,000); AID 588852;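 active = percent inhibition above its own plate's cutoff, namely the mean of that plate's compound wells plus 3 SD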;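 note: peak over basal fluorescence ratio during 140 s after agonist addition; 0% = ACh EC80 plus DMSO and 100% = DMSO alone without agonist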
Target sequence (P11229 whole entry, looked up): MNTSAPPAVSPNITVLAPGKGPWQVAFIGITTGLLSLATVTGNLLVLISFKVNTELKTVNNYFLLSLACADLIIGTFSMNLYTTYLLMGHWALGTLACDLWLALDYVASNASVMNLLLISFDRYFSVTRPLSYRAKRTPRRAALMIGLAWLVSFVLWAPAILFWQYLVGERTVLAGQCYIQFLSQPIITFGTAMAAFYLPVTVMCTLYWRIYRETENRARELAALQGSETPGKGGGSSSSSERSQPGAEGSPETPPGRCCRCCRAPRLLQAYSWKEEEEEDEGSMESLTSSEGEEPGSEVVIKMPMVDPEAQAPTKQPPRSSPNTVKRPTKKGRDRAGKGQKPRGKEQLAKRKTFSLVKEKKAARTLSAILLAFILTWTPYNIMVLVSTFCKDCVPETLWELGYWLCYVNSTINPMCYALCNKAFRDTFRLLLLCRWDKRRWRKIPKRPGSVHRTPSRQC
CHRM1 agonist: agonists of human M1 muscarinic receptor; AID 588814; activation, % at 3 µM; actives 0.33% (n = 360,000); CHO-K1 hM1, Fluo-8 calcium fluorescence, agonist mode; 0% DMSO, 100% acetylcholine EC100; P11229;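 active = activation above the run's mean compound activation plus 3 SD, cut at about 16% in these data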;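 note: peak over basal fluorescence ratio within a 140 s kinetic read after compound addition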
M1 PAM parental: M1 PAM counterscreen hit in parental CHO-K1 cells; ATP EC20, Fluo-8 calcium fluorescence; 0% at ATP EC20, 100% at ATP max; activation, % at 3 µM; actives 0.02% (n = 360,000); AID 602247;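 active = activation above the run cutoff, the mean activation of all test compounds plus 3 SD, cut at about 40% in these data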;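 note: peak over basal fluorescence ratio in a 140 s read after ATP addition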
CHO-K1 Ca antag: counter-screen for M1 antagonists: effect in parental CHO-K1 cells | ATP-induced calcium, Fluo-8 fluorescence | AID 602250 | inhibition, % at 3 µM | actives 0.6% (n = 360,000);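 active = inhibition above a per-plate cutoff, the plate's mean sample inhibition plus 3 SD, cut at about 24% in these data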;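 note: 0% = DMSO plus EC80 ATP and 100% = DMSO alone without ATP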
M1 ag parental: M1 agonist counterscreen hit in parental CHO-K1 cells. Fluo-8 calcium fluorescence; scaled to maximal ATP response, vehicle zero. activation, % at 3 µM. actives 0.48% (n = 360,000); in the data active = activation above about 15%;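 note: untransfected CHO-K1 host cells lacking M1 receptor as counterscreen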
M1 PAM: positive allosteric modulators of human M1 muscarinic receptor; activation, % at 3 µM; CHO-K1 hM1, Fluo-8 calcium fluorescence, ACh EC20; 0% = ACh EC20, 100% = maximal ACh; P11229; actives 0.088% (n = 360,000); in the data active = activation above about 19%, passing the limit was not always enough
Starred values were filed as active, the others as inactive; nt = no result given. Shown are actives, neighbours in structure and some others; about 2.3% of the full set was active somewhere.

SMILES	M1 antag	CHRM1 agonist	M1 PAM parental	CHO-K1 Ca antag	M1 ag parental	M1 PAM
Cc1cnc2c(N)cc(C)c(C)c2c1	-24	-1	5	-4	0	13
FC(F)Sc1ccc(-n2c(-c3ccc(Cl)cc3)c[n+]3c2CCC3)cc1	61*	-6	-5	0	0	-21
O=C(c1ccccc1)c1sc(N2CCCCCC2)nc1-c1ccccc1	7	-4	3	-4	-1	-17
COc1ccc(CNCCC(c2ccc(OC)cc2)c2ccccc2OC)cc1 (stereo unspecified)	-2	-3	-1	4	1	6
O=C(Oc1ccc(C(=S)N2CCOCC2)cc1)c1cccc([N+](=O)[O-])c1	12	-5	-26	29*	0	-7
Cc1ccc(NS(=O)(=O)c2ccc3[nH]c(=O)[nH]c3c2)c(C)c1	-9	-2	4	-3	-1	8
CN1CCN(/C=N/c2c(C#N)cnn2-c2ccccc2)CC1	30*	-3	4	-2	0	-13
CCOc1cc(C(=O)OC(C(=O)NC(=O)NC)c2ccccc2)ccc1OCC(=O)N1CCOCC1 (stereo unspecified)	-9	-4	18	-12	2	1
O=C(CCc1nc(-c2ccc(Cl)cc2)no1)NC1CCCCC1	1	1	2	5	17*	-2
COc1ccc(N(CC(=O)Nc2ccc(F)c(Cl)c2)S(=O)(=O)c2c(C)noc2C)cc1	0	-1	-6	26*	0	4
Cc1ccc(NC(=O)c2ccccc2NS(=O)(=O)c2ccc(Cl)s2)cc1	17	-2	5	25*	10	-1
CCCCCCN1C[C@H](n2cc(-c3ccc(F)cc3)nn2)[C@@H](O)C[C@@H]1c1ccc(Cl)cc1	-10	-4	10	-12	1	5
Cc1cccc(CCN2C(Nc3ccccc3)=NC[C@@H]2CC(C)C)c1	57*	53*	-22	37*	64*	-36
CC(C(=O)Nc1cccc(S(=O)(=O)N2CCOCC2)c1)N1CCN(c2ccc(F)cc2)CC1 (stereo unspecified)	-6	-9	22	-7	4	11
Cc1cc(C(=O)Nc2ccc(S(=O)(=O)N3CCCC3)cc2)cs1	-6	-7	-13	25*	1	3
COCCOC(=O)c1[nH]c2c(c1C)C(=O)CC(c1ccc(N(C)C)cc1)C2 (stereo unspecified)	-4	5	6	6	16*	-6
CCCCN(C)CCCNC(=O)c1ccc2c(c1)N(CC)C(=O)c1ccccc1S2=O (stereo unspecified)	47*	-10	-9	-8	0	-24
CN(C)c1ccc(S(=O)(=O)N2CCCCC2)cc1NC(=O)C1=NN(c2ccccc2)C(=O)CC1	-9	-2	7	-9	0	10
Cc1noc(C)c1CSc1nc2ccccc2[nH]1	24*	-8	-2	9	0	-20
COc1ccccc1-c1cc(NC(C)=O)c2ncc(-c3ccccc3)n2c1	-7	-2	17	-6	2	1
O=[N+]([O-])c1ccc2ccn(C3OCC(O)C(O)C3O)c2c1 (stereo unspecified)	-11	-2	12	-16	2	6
CC(=O)Nc1ccc(N2C(=O)c3cccc4c(O)ccc(c34)C2=O)cc1	39*	98*	-23	21	41*	-32
O=C(Cc1cccc(NC(=O)C2CCCN(C(=O)c3ccccc3)C2)c1)Nc1ccc(C(=O)N2CCOCC2)cc1 (stereo unspecified)	-10	-4	10	-15	0	3
CCCC(=O)N1CCC(Cc2ccccc2)CC1	-12	6	-12	17	0	13
O=C(Nc1ccc(S(=O)(=O)N2CCCC2)cc1)c1ccc(OCC2CCCO2)cc1 (stereo unspecified)	5	-7	11	-11	8	-3
SMILES	M1 antag	CHRM1 agonist	M1 PAM parental	CHO-K1 Ca antag	M1 ag parental	M1 PAM
Cc1ccc(S(=O)(=O)c2nc(Cc3ccccc3)oc2N2CCOCC2)cc1	-4	-3	4	-19	1	7
CC(=C/c1ccccc1)/C=N/n1c(-c2ccncc2)n[nH]c1=S	-1	30*	0	-4	0	5
CC(C)CN(C(=O)c1ccc(=O)n(C)n1)c1nc2ccccc2s1	5	0	-7	24*	0	9
CCOC(=O)c1cc(=O)c2ccc(OCC(=O)Nc3ccc(F)cc3)cc2o1	-8	10	10	-1	25*	9
Cc1ccc(NC(=O)CSc2nnc(-c3cccnc3)s2)cc1	-5	-6	26	-6	2	6
COc1cccc(CNC(=O)C2CCC(=O)N(C3CC3)C2)c1OC (stereo unspecified)	-16	-2	6	-12	1	17
CC(=O)N1CCN(c2ccccc2NC(=O)c2ccc(C#N)cc2F)CC1	12	-3	5	-5	13	0
COc1ccc(C(=O)CSc2nc3cccnc3n2C)cc1	-8	3	-7	28*	1	-6
CC(OC(=O)/C(C#N)=C/c1ccc(N(C)C)cc1)C(=O)NCc1ccco1 (stereo unspecified)	3	4	-14	8	3	-1
COc1cccc(CNc2nc3cc(-c4cccc(C(F)(F)F)c4)sc3c(=O)n2C)c1	-16	0	7	-5	0	7
O=C1CCCC2=C1C(c1ccc(Cl)cc1)N1C(=O)CCSC1=N2 (stereo unspecified)	14	-3	-4	15	0	-1
CCOC(=O)c1sc(=S)n(-c2ccccc2)c1SC	51*	-7	17	-9	0	-25
O=C1C2Sc3[nH]c(=O)sc3C(c3ccccc3)C2C(=O)N1c1ccc(Cl)cc1 (stereo unspecified)	-2	-4	10	4	1	4
Cc1c(Br)c([N+](=O)[O-])nn1CCCC(=O)Nc1c(C)n(C)n(-c2ccccc2)c1=O	82*	-8	-17	6	0	-24
CC(=O)c1cccc(CN2CCN(Cc3ccc(F)cc3)C(CCO)C2)c1 (stereo unspecified)	4	-12	9	10	0	-2
CCCC(=O)N1CCN(c2ccc(NC(=O)c3cccs3)cc2Cl)CC1	-4	-8	11	-1	0	9
CC1CN(C(=O)c2cccc(S(=O)(=O)N3CCN(c4ccc(F)cc4)CC3)c2)CC(C)O1 (stereo unspecified)	-5	2	-3	-9	9	0
Cc1cc(C)n2nc(S(=O)(=O)N(CC(C)C)CC(C)C)nc2n1	6	-4	-8	25*	0	-5
Cc1ccc2nc(CN(C)C(=O)[C@H]3O[C@@H](n4ccc(N)nc4=O)[C@H](O)[C@@H]3O)[nH]c2c1	-12	-2	9	-16	1	0
O=C(Nc1ccnn1C1CCN(C2CCC2)CC1)c1ccccc1Cl	-15	-5	9	46*	1	8

Screening data (PubChem)
